46 compounds from PubChem BioAssay AID2417 (National Center for Advancing Translational Sciences (NCATS), 2010) can be followed below.

Among all 140,000 compounds or so, about 4,300 (3.1%) were called active. Inconclusive results (about 21%) are left out. For the sample, actives were picked, then their nearest neighbours and some compounds at random. Unmarked numbers belong to inactive results.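 Rule for the calls: active = readout at or below -70, meaning at least 70% loss of cells showing the perinucleolar compartment, a nuclear body marking cancer cells; inconclusive = readout between -30 and a set limit; inactive = the rest.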

This assay can be described thus: High Content Assay for Compounds that inhibit the Assembly of the Perinucleolar Compartment.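 Note: plate controls were DMSO wells for no effect and camptothecin positive control wells for full effect.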 The following applies: PC3M PTB-GFP, PNC prevalence imaging, 16 h; at 10 µM; hits give low values. The source says:
High Content Assay for Compounds that inhibit the Assembly of the Perinucleolar Compartment NIH Chemical Genomics Center [NCGC] NIH Molecular Libraries Probe Centers Network [MLPCN] MLPCN Grant: MH082371-01A2 Assay Submitter (PI): Sui Huang, Northwestern University, Feinberg School of Medicine, Cell and Molecular Biology, Chicago, Illinois. The perinucleolar compartment (PNC) is a non-membrane-bound nuclear subdomain that is associated with but structurally distinct from the nucleolus. The PNC is a heritable trait, in which the number of PNCs per cell in daughter cells often mimics that of their mother cells. The PNC is heterogeneous in shape, is stable through interphase, disassembles during mitosis, and reassembles in early G1. The PNC is concentrated with newly synthesized RNA polymerase III (pol III) RNAs (MRP RNA, RNAse P H1 RNA, hY RNAs[hY1, 2, 5], Alu RNA, and SRP [7SL] RNA) and RNA binding proteins (nucleolin, PTB, CUG-BP, KSRP, Raver1, Raver2, and Rod). […] Extensive in vitro studies have shown that the PNC is unique to tumor cells and preferentially forms in tumor cells derived from solid tissues. Examination of cancer cell lines from various origins and malignant capacities has shown that PNC prevalence correlates with the malignancy of tumors and has the potential to be developed as a pan-cancer prognostic marker. […] Although the PNC is associated with a DNA locus and a handful of components have been identified, much remains to be investigated regarding the structure and function of the PNC and its mechanistic link to cancer. We have previously shown that PNC prevalence reduction is a valid strategy to identify compounds that can be used to study the structure and function of the PNC. It is necessary, however, to create a screening platform that is able to test a large number of compounds in an automated fashion. Here we report the development and robustness of an automated whole-cell phenotypic image-based screening assay that is capable of identifying such compounds.
PNC High Content Imaging Assay Procedure: 1. Cells at a density of 75-90% confluency in T175 flasks were harvested using 7 ml TrypLE Express cell dissociation reagent. After dissociation (5 minutes room temperature incubation) 10 ml of complete media was added to the TrypLE/cell suspension. The liquid was transferred to a 50 ml Conical tube and cells were pelleted at 1000 RPM for 5 min. Supernatant was removed and cells were resuspended to a final density of 150-200 cells/ul in complete media. 2. Cells were plated in 5 ul volume (750-1000 cells/well) into 1536 well Black uclear Aurora Low Base plates and allowed to recover and adhere at 37 C in a humidified 5% CO2 incubator for 4 hours. 3. After 4 hour incubation, compound libraries (23 nl of […] in columns 5-48) were transferred to the plates in duplicate using a 1536 well pintool. Camptothecin positive control (59 uM final) was added to column 2 and 1:3 dilutions of camptothecin was added to column 3. DMSO negative controls were present in columns 1 and 4. 4. After a 16 hour incubation in the 37 C incubator, cells were fixed by the addition of 4 ul of 6% EM grade paraformaldehyde (containing 0.1% triton X 100) directly to the cells. The plates were incubated at room temperature for 20 minutes. The liquid was removed using a 32 channel Kalypsys aspirator and the fixed cells were washed twice with 5 ul PBS followed by a final addition of 5 ul PBS containing 1 ug/ml Hoechst 33342. 5. Fixed plates were sealed and sotred at 4C until imaged. 6. Plates were imaged on an InCell 1000 automated microscope using a 20 x objective, a standard FITC filter set, no camera binning, and an exposure time of ~100-150 msec/well. 7. Data analysis. PNC prevalence was determined using the Multitarget analysis module from InCell Workstation software (V3.5 ) and analysis was run on a quad core workstation using the Incell Developer Toolbox (V1.7). […]
`CCCOC(=O)c1ccc(N2C(=O)c3ccccc3C2=O)cc1`: the activity change (PNC), negative = inhibition was -21.8%.

For `CCN(CC)c1ccc(S(=O)(=O)N2CCOCC2)cc1NC(=O)CSc1cccc[n+]1[O-]`, the activity change (PNC), negative = inhibition is 11.8%.

`COc1cc(NC(=O)c2cc([N+](=O)[O-])ccc2Br)ccc1NC(=O)c1ccco1`: the activity change (PNC), negative = inhibition is 38.2%.

For the compound `CCC1=NN(C(=O)Cc2ccc([N+](=O)[O-])cc2)C(O)(c2ccc(Br)cc2)C1` (stereo unspecified), the activity change (PNC), negative = inhibition is 99.6%.

With `O=C(COC(=O)c1c2c(nc3ccccc13)/C(=C\c1cccs1)CCC2)Nc1ccccc1Cl`, the activity change (PNC), negative = inhibition was -25.2%.

With `CCc1ccccc1NC(=O)CN(C)C(=O)COc1ccc(C)nc1[N+](=O)[O-]`, the activity change (PNC), negative = inhibition was -8.07%.

Consider `O=C(CSc1ccccn1)Nc1nc2c(ccc3ccccc32)s1`, for which the activity change (PNC), negative = inhibition was 41.9%.

With `O=C(COC(=O)c1cc(=O)[nH]c2ccccc12)Nc1nc(-c2cccc(Br)c2)cs1`, the activity change (PNC), negative = inhibition is 21.6%.

For the compound `Cc1ccc(S(=O)(=O)N(C)C)cc1NC(=O)/C=C/c1cccs1`, the activity change (PNC), negative = inhibition was -119% (active).

In the case of `Cc1ccc(Cc2cnc(N)s2)o1`, the activity change (PNC), negative = inhibition was -17.8%.

On to `Cc1nc(NCc2ccccc2)c(C(N)=O)c2c1COC(C)(C)C2`, for which the activity change (PNC), negative = inhibition is -122% (active).

For `COc1cc(OC)cc(C(=O)NCC(=O)OCc2csc(-c3ccccc3)n2)c1`, the activity change (PNC), negative = inhibition was 0.666%.

With `O=c1oc2cc(O)ccc2cc1-c1ccc(F)cc1`, the activity change (PNC), negative = inhibition is 13%.

Turning to `N/C(=N\OS(=O)(=O)c1cccc([N+](=O)[O-])c1)c1ccncc1`, the activity change (PNC), negative = inhibition was -108% (active).

Take `Cc1cc(C)nc(N2CCN(c3ncnc4c3oc3ccccc34)CC2)n1`: the activity change (PNC), negative = inhibition is -114% (active).

Take `O=C(NC(=S)Nc1ccc2oc(=O)ccc2c1)c1ccc(-c2cccc(Cl)c2Cl)o1`: the activity change (PNC), negative = inhibition was -8.36%.

In the case of `CCOC(=O)c1c(NC(=O)CCl)sc(C(=O)N(CC)CC)c1C`, the activity change (PNC), negative = inhibition was 4.89%.

Take `COc1ccc(NC(=S)NCc2cccs2)c(OC)c1`: the activity change (PNC), negative = inhibition is -5.37%.

Take `COCCNC(=O)COc1ccc(C)c(C)c1`: the activity change (PNC), negative = inhibition is -16.6%.

Regarding `Cc1cnc(NC(=O)CSc2nnc(-c3ccc(Cl)cc3Cl)n2N)s1`, the activity change (PNC), negative = inhibition is -100% (active).

In the case of `COc1ccc(/C=C/C(=O)Nc2ccc3c(c2)OCCO3)cc1OC`, the activity change (PNC), negative = inhibition was -11.1%.

For the compound `O=C(CN1CCN(C(=O)c2cccc(F)c2)CC1)Nc1ccccc1F`, the activity change (PNC), negative = inhibition is 6.16%.

On to `CCCOc1ccc(NC(=O)CC2C(=O)N(C)C(=S)N2Cc2ccc3c(c2)OCO3)cc1` (stereo unspecified), for which the activity change (PNC), negative = inhibition is -134% (active).

In the case of `CC(C)OCCCNC(=O)c1cc(Sc2ccc(F)cc2)nc2ccccc12`, the activity change (PNC), negative = inhibition is -1.71%.

As to `O=C(NCc1ccccc1Cl)C1CCC(CNc2c(N3CCCCC3)c(=O)c2=O)CC1` (stereo unspecified), the activity change (PNC), negative = inhibition was 42.7%.

Take `CCCn1c(C)cc(C(=O)COC(=O)c2c(C)nn(-c3ccccc3)c2C)c1C`: the activity change (PNC), negative = inhibition is -22.8%.

Take `CCc1cccc(NC(=O)CCC(=O)O)c1`: the activity change (PNC), negative = inhibition is -102% (active).

For the compound `Cc1cc(NC(=O)c2cccc(N3C(=O)CCC3=O)c2)no1`, the activity change (PNC), negative = inhibition was -7.91%.

As to `O=C(CN1C2=NCCN2c2ccccc21)c1cccs1`, the activity change (PNC), negative = inhibition is -2.86%.

For `COc1ccc(CCNC(=O)c2ccco2)cc1`, the activity change (PNC), negative = inhibition was 24.7%.

Turning to `COc1ccc(NC(=O)COC(=O)c2ccc(NS(=O)(=O)/C=C/c3ccccc3)cc2)cc1`, the activity change (PNC), negative = inhibition is -91.4% (active).

As for `O=C(C/C(=N\NC(=O)c1ccccc1Br)C(F)(F)F)c1cccs1`, the activity change (PNC), negative = inhibition was -25.7%.

As for `COc1ccccc1CNC(=O)CN1CCC(n2cnc3cc(F)ccc32)CC1`, the activity change (PNC), negative = inhibition was 26.2%.

Consider `CC(=O)Nc1cccc(Oc2cc(C#N)c(C#N)cc2N2CCOCC2)c1`, for which the activity change (PNC), negative = inhibition was -107% (active).

For the compound `COc1ccc(Br)cc1C(=O)Nc1cccc(C)c1C`, the activity change (PNC), negative = inhibition is -16.5%.

Consider `COc1ccc(S(=O)(=O)NC(CC(=O)NCc2ccccc2OC)c2ccco2)cc1` (stereo unspecified), for which the activity change (PNC), negative = inhibition was 32.4%.

As to `Cc1ccc(Oc2cc(NC(=O)CCCn3nc(C)c([N+](=O)[O-])c3C)cc([N+](=O)[O-])c2)cc1`, the activity change (PNC), negative = inhibition is 5%.

As to `O=C(c1ccc(Cl)c(Cl)c1)N1CCCC1`, the activity change (PNC), negative = inhibition was 50.1%.

For `CC(C)(C)C1CCC(=NNC(=O)c2ccc(Br)o2)CC1` (stereo unspecified), the activity change (PNC), negative = inhibition was 30.8%.

In the case of `CCOc1ccccc1C(=O)NCCCn1ccnc1`, the activity change (PNC), negative = inhibition is 15.6%.

Turning to `c1ccc(-n2nc3ccccc3n2)cc1`, the activity change (PNC), negative = inhibition was -3.58%.

For the compound `Cc1ccc(S(=O)(=O)N2CC(=O)Nc3ccccc32)cc1C`, the activity change (PNC), negative = inhibition is 5.54%.

Take `COc1ccc2[nH]c(=O)c(CN(Cc3nnnn3CCc3ccccc3)CC3CCCO3)cc2c1` (stereo unspecified): the activity change (PNC), negative = inhibition was -7.29%.

For the compound `Cc1nn(-c2ccccc2)c(C)c1/C=C/C(=O)OC(C)C(N)=O` (stereo unspecified), the activity change (PNC), negative = inhibition was 7.76%.

As for `COCCn1c(=S)[nH]c2cc(C(=O)NCCc3ccc(OC)c(OC)c3)ccc2c1=O`, the activity change (PNC), negative = inhibition was 26.1%.

Consider `N#Cc1ccc(N2Cc3ccccc3/C2=N/C(=O)Nc2ccc(Cl)cc2)cc1`, for which the activity change (PNC), negative = inhibition was 16.1%.
